Screening data (PubChem)
The list is not random: actives were taken first. Their share in the collection is about 3.5%.
MITF primary: blocks human microphthalmia-associated transcription factor. 650,000 tested, 0.91% active. inhibition, % at 2.6 µM. O75030. AlphaScreen MITF homodimerization, bead proximity signal. AID 1259374; in the data active means inhibition above about 50%;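 further: 0% = vehicle wells with protein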
GPR151 activ: human GPR151 activation | 650,000 tested, 1% active | AID 1508602 | PathHunter beta-arrestin GPR151 cells, luminescence | activation, % at 11.2 µM; in the data active means activation above about 4.9%;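 further: 0% = median of compound wells and 100% = cells with positive control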
FBW7 activator: activators of human E3 ligase FBW7 | Q969H0 | AlphaScreen FBW7–phospho-cyclin E peptide binding, activator screen | normalized activity (activation), % at 26.1 µM | 650,000 tested, 0.13% active; in the data active means normalized activity above about 1.9%;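 further: purified mutant Fbw7 with reduced substrate affinity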
Target sequence (Q969H0 whole entry, looked up): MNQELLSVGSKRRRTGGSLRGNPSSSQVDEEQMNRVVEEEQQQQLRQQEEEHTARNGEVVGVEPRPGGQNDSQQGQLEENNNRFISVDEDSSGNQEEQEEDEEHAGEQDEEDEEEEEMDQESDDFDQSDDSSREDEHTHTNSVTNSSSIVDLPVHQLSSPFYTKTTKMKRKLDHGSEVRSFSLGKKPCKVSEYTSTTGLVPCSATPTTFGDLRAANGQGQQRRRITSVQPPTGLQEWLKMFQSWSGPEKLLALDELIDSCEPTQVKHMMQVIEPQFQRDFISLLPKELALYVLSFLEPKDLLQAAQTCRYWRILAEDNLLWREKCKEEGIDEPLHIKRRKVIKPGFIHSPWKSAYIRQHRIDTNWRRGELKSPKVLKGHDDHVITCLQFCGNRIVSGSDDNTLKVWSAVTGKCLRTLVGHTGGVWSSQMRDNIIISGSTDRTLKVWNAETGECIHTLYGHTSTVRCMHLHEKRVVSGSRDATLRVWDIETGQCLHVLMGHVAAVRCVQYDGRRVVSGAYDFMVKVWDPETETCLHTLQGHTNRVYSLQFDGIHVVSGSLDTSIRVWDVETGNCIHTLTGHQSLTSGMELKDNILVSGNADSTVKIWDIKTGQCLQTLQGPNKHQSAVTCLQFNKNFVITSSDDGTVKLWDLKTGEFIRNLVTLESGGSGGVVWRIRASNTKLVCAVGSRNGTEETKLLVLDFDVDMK
TEAD-YAP block: TEAD-YAP interaction inhibition; inhibition, % at 9.12 µM; 640,000 tested, 1.4% active; HEK-TIYL cells, TEAD-Gal4/YAP UAS-luciferase luminescence; in the data active means inhibition above about 32%;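 further: 0% = median of test compound wells and 100% = reference inhibitor wells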
GPR151 conf act: confirmation of human GPR151 activators | shares compounds with GPR151 activ | GPR151 PathHunter beta-arrestin cells, luminescence, 90 min; % of EA-reagent control over plate median | activation, % at 11.2 µM | 6,700 tested, under 10 active | AID 1508609;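 active means mean percent activation across replicates above the confirmation screen cutoff of 4.91%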
GPR119 counter: GPR119 activation, counter-screen for GPR151 activators; shares compounds with GPR151 activ; GPR119 PathHunter beta-arrestin cells, luminescence, 90 min; 0 = compound-well median, 100 = enzyme-acceptor control; activation, % at 11.2 µM; 6,700 tested, 0.3% active; AID 1508611;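 active means mean percent activation in the counterscreen above 29.09%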;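 further: counterscreen on off-target GPR119 to flag nonselective hits from the GPR151 activator screen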
* = called active by the depositor; . = no result given; ! = not confirmed by another sample.

SMILES	MITF primary	GPR151 activ	FBW7 activator	TEAD-YAP block	GPR151 conf act	GPR119 counter
NC(=S)N/N=C(\Cc1ccccc1)C(F)(F)F	-2	1	0	3	.	.
COC(=O)C1=CN(C(C)C)C=C(C(=O)OC)C1c1ccccc1Br	3	-1	2	-9	.	.
COc1ccc(CCNC(=O)c2ccc3c(c2)ncn3-c2ccc(C)cc2C)cc1OC	11	0	0	15	.	.
CCN1CCCC1CNS(=O)(=O)c1ccc(C(=O)Nc2ccccc2)cc1 (stereo unspecified)	6	10*	0	-2	0	7
Cc1c(C(=O)N(C)C)sc2c1c(=O)n(-c1ccccc1C(F)(F)F)c(=O)n2C	-3	-2	0	-6	.	.
O=C(c1ccccc1)N1CCN(CCCc2ccccc2)CC1	31	2	0	-18	.	.
CC1CCN(c2nc3c(c(=O)[nH]2)CCN(Cc2cccc4nccnc24)C3)CC1	-6	7.4*	0	5	1	6
Cc1ccc2cc3c(nc2c1)OCC(=O)N(Cc1ccco1)C3	15	-1	0	-21	.	.
Cc1ccc2oc(-c3cc(N)ccc3Cl)nc2c1	2	-4	0	-46	.	.
CCC(=O)C1CCCN(C(=O)CC2(c3ccc(OC)cc3)CC(=O)N(C)C2=O)C1 (stereo unspecified)	-4	0	0	-67	.	.
Cc1nnc2c(Nc3ccccc3N3CCCCC3)nc3ccccc3n12	2	0	0	-4	.	.
Cc1ccccc1-n1c(=S)[nH]c2c(sc(=S)n2-c2ccccc2C)c1=O	-5	0	0	-6	.	.
O=C(Nc1ccc(Cl)cn1)c1ccc(Cl)c(S(=O)(=O)N2CCCCC2)c1	1	0	0	-6	.	.
CN(C)c1cccc(Nc2nc(Nc3ccc4c(c3)OCO4)c3ncn(-c4ccsc4)c3n2)c1	7	5.0*	0	-34	-1	-13
COC(=O)c1ccccc1OCCOc1ccccc1C(=O)OC	9	5.6*	1	-11	0	11
CC(=O)N=c1nc(-c2ccccc2)n(-c2ccccc2)s1	-11	6.9*	0	-16	-1	-10
COc1ccc(/C=N/Nc2nc(C)c([N+](=O)[O-])c(N(C)c3ccccc3)n2)cc1OC	-1	5.5*	0	14	1	2
COc1ccc(S(=O)(=O)N(CC(=O)N2CCCC2)c2ccc(C)cc2)cc1	-1	12*	0	5	0	11
CCOC(=O)CSc1nnc(-c2cccc(NC(=O)c3ccccc3Cl)c2)n1C	6	5.3*	0	0	1	1
Cc1ccccc1CSCCNS(=O)(=O)c1ccccc1[N+](=O)[O-]	-7	5.9*	0	0	0	-5
O=C(CN1C(=O)C2CCCN2C(=O)c2ccccc21)Nc1ccc(F)cc1 (stereo unspecified)	1	-1	0	3	.	.
CCOC(=O)c1c(C)oc2nc(CCl)[nH]c(=O)c12	-4	12*	0	4	-1	-9
Nc1ccc(C(=C(Cl)Cl)c2ccc(N)c(O)c2)cc1O	-18	3	0	-4	.	.
CC(C)n1cnc2c(NCc3ccccc3)nc(-c3ccc(C(N)=O)cc3)nc21	-6	1	0	9	.	.
CN(C)c1ccc(/C=C/c2ccc(-c3ccccc3)cc2)cc1	-7	0	0	-13	.	.
SMILES	MITF primary	GPR151 activ	FBW7 activator	TEAD-YAP block	GPR151 conf act	GPR119 counter
COc1ccc(-c2nnc3n2N=C(c2ccccc2)CS3)cc1	14	-1	0	0	.	.
CC(C)c1cc(C(=O)Nc2ccc(F)cc2)nn1-c1nc2ccccc2s1	34	1	0	-7	.	.
COc1ccccc1CN1CCN(C(=O)c2cccs2)CC1	36	-1	0	-3	.	.
COc1ccc(C2C(C(=O)OCc3ccccc3)=C(C)NC3=C2C(=O)CCC3)cc1 (stereo unspecified)	4	0	0	5	.	.
CC[C@H](C)[C@@H]1NC(=O)[C@H]2CN(C(=O)c3cc(Cl)cc(Cl)c3)CCN2C1=O	-19	0	0	5	.	.
CN(C)CCCNC(=O)C1C(C=C(Cl)Cl)C1(C)C (stereo unspecified)	11	1	0	-7	.	.
CCOC(=O)c1cc2c(c(CSc3nc4ccccc4c(=O)n3Cc3ccc4c(c3)OCO4)c1)OCOC2	-7	4.9*	0	-7	3	10
COc1ccc(-n2nc3ccc(NC(=O)c4ncn[nH]4)cc3n2)cc1Cl	9	5.0*	0	0	0	-2
COC(=O)c1ccc(N2C(=O)c3ccc(NC(C)=O)cc3C2=O)cc1	4	11*	0	5	-1	-12
CCn1c(SCC(=O)Nc2nc(C)cs2)nc2c(c1=O)SCC2	-4	6.3*	0	11	0	1
O=C(NCC1Cc2cccc(-c3ccncc3)c2O1)c1cccc(Cn2cccn2)c1 (stereo unspecified)	-3	9.0*	0	2	0	8
O=c1c2c3c(sc2[nH]c(=S)n1-c1ccccc1)CN(Cc1ccccc1)CC3	2	5.3*	0	9	0	-6
c1ccc(-n2ncc3c(Nc4cccc5ccccc45)ncnc32)cc1	16	5.7*	0	-2	-1	-8
C=C1C(=O)OC2CC3(C)CCCC(C)C3=CC12 (stereo unspecified)	6	6.2*!	0	11	1	3
Cc1ccc(NC(=O)COc2cccc3c2CCN(Cc2cccnc2)C3=O)c(C)c1	6	5.4*	0	-2	2	4
COc1cccc(NC(=O)C2C3C=CC4(O3)C2C(=O)N(CC2CCCO2)C4C(=O)NC2CCCCC2C)c1 (stereo unspecified)	-1	-1	0	5	.	.
CCN(CC)CCN1C(=O)c2ccccc2NC1c1ccc2c(c1)OCO2 (stereo unspecified)	8	5.3*	0	3	0	11
CN(Cc1ccccc1)c1cc(=O)n(C)c(=O)n1Cc1ccc(F)cc1F	29	0	0	-7	.	.
O=C(CCC(=O)c1ccc(Oc2ccccc2)cc1)Nc1cccnc1	-25	6.8*	0	4	-1	5
CCN(CC)C(=O)CSc1nnc(-c2ccoc2C)n1CC	-4	0	0	-3	.	.
CC(=O)Nc1ccc(NC(=O)c2csc(Br)n2)cc1	8	-3	0	-27	.	.
N#Cc1nc(-c2ccc(COc3ccccc3)o2)oc1N1CCc2ccccc2C1	6	0	0	9	.	.
Cn1cc(S(=O)(=O)NCCC(c2ccccc2)c2ccccc2)c(=O)n(C)c1=O	11	4.9*	1	0	0	6
CCOc1ccc(Nc2nc(-c3ccccc3)c(C(=O)Nc3cccc(OC)c3)s2)cc1	-6	0	0	-12	.	.
CN(C)S(=O)(=O)c1ccc(C(=O)OCCCC(=O)c2ccc(F)cc2)cc1	10	11*	0	-5	1	15
